HepG2 tox: HepG2 cytotoxicity, counter-screen for TGF-b inhibitors; 0.76% of 410,000 active; HepG2 CAGA-GFP viability, ATP luminescence, 18 h; AID 588856; Potency, µM (top dose mostly 46.1 µM), most hits filed as cytotoxic
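CellTiter-Glo luminescence gave cytotoxicity after 18 hours at 37 degrees C. The cells were HepG2 CAGA-GFP in 1% FBS DMEM, stimulated with 500 pg/mL TGF-beta after compound addition. %Activity was normalised to no-cell wells (complete cell-killing) and DMSO (no toxicity), and curves were fitted and classified.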
TGFb inhibitor: TGF-b pathway inhibition; HepG2 CAGA-GFP TGF-b/SMAD3 reporter, GFP fluorescence, 18 h; TGF-beta stimulated, 500 pg/mL final; Potency, µM (doses to about 46.1 µM), usual class: inhibitors; 1.2% of 410,000 active; AID 588855; note: nearly all actives have a fitted effect of over 65% in size
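First, reporter cells (HEPG2 CAGA-GFP) rested 2 h at 37 degrees C. Next, compounds were pinned in and TGF-beta added to 500 pg/mL final. After 18 h, GFP was imaged per cell and summed per well.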
ATXN2 expr inh: reduces ATXN2 reporter expression in HEK-293 cells; HEK-293 ATXN2-luciferase reporter, luminescence, 24 h; Potency, µM (highest dose often 57 µM), most hits filed as inhibitors; 0.72% of 360,000 active; note: nearly all actives have a fitted effect of over 55% in size
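qHTS (up to 57 uM final) was run with 24 h compound exposure of reporter cells at 37 °C. Each well was multiplexed: SteadyGlo luminescence measured ATXN2-luciferase expression after a fluorogenic Gly-Phe-AFC viability readout (25 uM final).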
IL1B secr inh: inflammasome signaling inhibition, IL-1 beta readout | THP-1 LPS/ATP IL-1B secretion, AlphaLISA, 16 h; hits give low values | activity change, % at 57.5 µM | 4.7% of 360,000 active | AID 743279; in the data active = activity change below about -50%; inconclusive = mostly about -30% to -49%
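Secreted IL-1B measured by AlphaLISA bead assay after 16 h compound exposure of THP-1 cells; compounds (final up to 57.5 uM) added 1 h before LPS (250 ng/mL) and ATP (1.25 mM) stimulation; lower signal means less secretion.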
S2 tox: reduces viability in counter-screen for ATXN expression inhibitors; Potency, µM (top dose mostly 56.7 µM), usual class: cytotoxic; AID 651635; S2 cells (HEK-293 line with an ATXN2-luciferase reporter) viability, CellTiter-Fluor protease fluorescence, 24 h; 0.49% of 400,000 active; note: nearly all actives have a fitted effect of over 40% in size
Large screens that a line does not name were inactive; ! = repeats disagree. This is a sample that favours compounds with a hit; in the whole collection about 5.7% have one here. Unless noted, calls come from the whole dose curve; as a rule, active = well fitted curve in the direction sought with a large enough effect; inconclusive = small, poorly fitted or top-dose-only effect, or another doubt; inactive = no such curve, though single readings can be large; an effect the other way counts as inactive or inconclusive.

CC1CCCN(CCCOc2ccc(Br)cc2Cl)C1 (stereo unspecified)	IL1B secr inh -90
CCN(CC)C(=O)COc1ccc(Br)cc1Cl	TGFb inhibitor inconclusive, S2 tox inconclusive
CC(C)Cc1nn2c(=O)cc(COC(=O)c3ccc(NC(=O)CCc4ccccc4)cc3)nc2s1	none (no result: ATXN2 expr inh, IL1B secr inh, S2 tox)
CC1CN(CC(O)COc2ccc(C(C)C)cc2)CC(C)O1 (stereo unspecified)	none
COc1ccc(N2CCN(C(=O)c3sc4nc5n(c(=O)c4c3C)CCC5)CC2)cc1	none (no result: ATXN2 expr inh, IL1B secr inh, S2 tox)
Cc1ccc(NC(=O)CN(C)C(=O)Cn2ncc(Cl)c(Cl)c2=O)cc1	TGFb inhibitor inconclusive, ATXN2 expr inh inconclusive, IL1B secr inh -104.6 (no result: S2 tox)
CC(NC(=O)C1CCOCC1)c1nnc2n1CCN(Cc1ccc(F)cc1)CC2 (stereo unspecified)	none (no result: HepG2 tox, TGFb inhibitor, ATXN2 expr inh, IL1B secr inh)
O=C(CSc1nnc2ccccn12)NCCc1ccc(F)cc1	none
COC(=O)c1cn(C(=O)OC)c2ccccc12	none
COC(=O)CSc1nc(C)c(C(=O)Nc2ccccc2C)c(-c2ccc(Cl)cc2)c1C#N	IL1B secr inh -76
O=C(NCC(c1cccnc1)N1CCc2ccccc21)C(=O)Nc1ccccc1F (stereo unspecified)	TGFb inhibitor inconclusive (no result: ATXN2 expr inh, IL1B secr inh, S2 tox)
Cc1ccc2sc(N(CCCN(C)C)C(=O)c3ccc(S(=O)(=O)N4CCc5ccccc5C4)cc3)nc2c1C	IL1B secr inh -82.4
CCN(CC)CCN(C(=O)c1ccc2c(c1)OCCO2)c1nc2ccc(C)cc2s1	IL1B secr inh -51
Cc1cc(NC(=O)CCC(=O)N(CCC(C)C)CC(=O)NCC2CCCO2)no1 (stereo unspecified)	none
CCCCCCCCCCCCCCCCCCNC(=O)OC1CCN(C(=O)OC[C@H](COC(=O)N(Cc2cccc[n+]2CC)C(=O)c2ccccc2OC)OC)CC1	ATXN2 expr inh 35µM, S2 tox 35µM (no result: HepG2 tox, TGFb inhibitor, IL1B secr inh)
CN(C)C1(CNC(=O)COc2ccc(C(C)(C)C)cc2)CCCCC1	none (no result: IL1B secr inh)
COc1ccc(NC(=O)c2ccc3c(=O)n4nc(Nc5ccccc5C)sc4nc3c2)cc1Cl	none (no result: IL1B secr inh)
Cc1onc(-c2ccccc2Cl)c1C(=O)O/N=C(\N)c1ccccc1	IL1B secr inh -75
COc1ccccc1OCC(=O)N(Cc1nc(-c2ccccc2)no1)C(C)C	ATXN2 expr inh inconclusive, IL1B secr inh -59.2
O=C(Nc1cccc(-c2cn3cccnc3n2)c1)c1cccs1	none
COc1ccc2nc(C)cc(Nc3ccc(N4CCN(C)CC4)cc3)c2c1	IL1B secr inh -106, S2 tox inconclusive (no result: ATXN2 expr inh)
C=CCn1c(=O)n([C@@H]2O[C@H](CO)[C@@H](O)[C@H]2O)c2nc(N)[nH]c(=O)c21	none (no result: HepG2 tox, TGFb inhibitor, IL1B secr inh)
COc1ccc2nc(C)cc(Nc3ccc(Cl)c(Cl)c3)c2c1	HepG2 tox 11µM, TGFb inhibitor inconclusive, ATXN2 expr inh 25µM, S2 tox 22µM (no result: IL1B secr inh)
COc1ccc(/C=N\NC(=O)c2ccccc2F)cc1COc1ccc(F)cc1F	TGFb inhibitor inconclusive, S2 tox inconclusive
O=C(CSc1ncnc2c1nnn2Cc1ccccc1F)N1CCN(c2ccccc2)CC1	IL1B secr inh -84
Cc1ccc(-c2nc(-c3cc4cc(Cl)ccc4oc3=O)sc2C)cc1	none (no result: ATXN2 expr inh, IL1B secr inh, S2 tox)
CCCC(=O)NC(c1ccc(OC)c(OC)c1)c1cc(Cl)c2cccnc2c1O (stereo unspecified)	TGFb inhibitor inconclusive, ATXN2 expr inh inconclusive
CCc1ccccc1NC(=O)CN1C(=O)CCSc2ccc(S(=O)(=O)N3CCCC3)cc21	none (no result: ATXN2 expr inh, IL1B secr inh, S2 tox)
CCC(C)Sc1cccc(-c2nc3ccccn3c2NCc2ccccc2)c1 (stereo unspecified)	TGFb inhibitor inconclusive, ATXN2 expr inh inconclusive, IL1B secr inh inconclusive, S2 tox inconclusive
CCN1CCc2c(sc(-n3cccc3)c2C(C)NC(=O)Nc2ccc(Br)cc2)C1 (stereo unspecified)	HepG2 tox 14µM, TGFb inhibitor 10µM (no result: ATXN2 expr inh, IL1B secr inh, S2 tox)
CC(C)(C)c1ccc(Cn2c(=N)n(CC(O)c3ccco3)c3ccccc32)cc1 (stereo unspecified)	TGFb inhibitor 16µM, ATXN2 expr inh inconclusive, IL1B secr inh -67, S2 tox 21µM
Cc1cccc(C(=O)Nc2ccc(C(=O)OCc3cc(=O)n4c5c(sc4n3)CCCC5)cc2)c1	TGFb inhibitor inconclusive (no result: ATXN2 expr inh, IL1B secr inh, S2 tox)
Cc1cc(C)c2sc(NC(=O)c3ccc([N+](=O)[O-])o3)nc2c1	IL1B secr inh inconclusive, S2 tox inconclusive
Cc1cc(N2CCN(c3cc(Cl)ccc3C)CC2)n2nc(-c3ccccc3)nc2n1	none (no result: IL1B secr inh)
Cc1cc(C)nc(NC(=O)c2ccc([N+](=O)[O-])o2)n1	TGFb inhibitor inconclusive, S2 tox inconclusive
CCc1ccc(NC(=O)NC2CCCCCCC2)cc1	IL1B secr inh -71
O=S(=O)(Cc1ccc(Cl)cc1)Nc1ccc2c(c1)OCO2	TGFb inhibitor inconclusive, IL1B secr inh -53
CN(CCCc1cnc[nH]1)C(=S)NCCCN(Cc1ccc(Cl)cc1)c1ccc(Br)cn1	TGFb inhibitor 7.08µM (no result: ATXN2 expr inh, IL1B secr inh, S2 tox)
Fc1ccccc1-c1nnc2n1N=C(c1ccc(OC(F)F)c(OCC3CC3)c1)CS2	none (no result: IL1B secr inh)
COc1ccc(CC(=O)Nc2nc(-c3ccc(OC)c(OC)c3)cs2)cc1OC	ATXN2 expr inh 22.4µM, IL1B secr inh -86.2, S2 tox inconclusive
Cc1cccc(N(C)S(=O)(=O)c2nnc(NC(=O)C3CCCCC3)s2)c1	none (no result: ATXN2 expr inh, IL1B secr inh, S2 tox)
COc1ccc(NC(=O)c2cc(-c3ccccc3O)n[nH]2)cc1Cl	S2 tox inconclusive
CCc1nc2ccc(C(=O)N(C)Cc3ccccc3)cn2c1N(C)CCCc1ccccc1	TGFb inhibitor inconclusive
Cc1cccc(C2c3[nH]c4ccccc4c3CCN2C(=O)Cc2nc(-c3ccccc3)n[nH]2)n1 (stereo unspecified)	TGFb inhibitor inconclusive, IL1B secr inh -59, S2 tox inconclusive
C=C(C)COc1ccc(-c2[nH]ncc2-c2ccc(Br)cc2)c(O)c1	TGFb inhibitor 20µM, ATXN2 expr inh inconclusive, IL1B secr inh -100.5, S2 tox inconclusive
CC(C)C[C@@H](CN1CCCC1CN1C(=S)NC[C@@H]1Cc1ccc(O)cc1)N1C[C@H](Cc2ccccc2)N(CC2CCCCC2)C1=S (stereo partly specified)	TGFb inhibitor inconclusive, S2 tox inconclusive
O=C(CN(c1cccc(C(F)(F)F)c1)S(=O)(=O)c1ccc(Cl)c([N+](=O)[O-])c1)NCc1ccccc1Cl	TGFb inhibitor inconclusive, ATXN2 expr inh inconclusive, IL1B secr inh -100 (no result: S2 tox)

Assay outcomes (PubChem)
